For 46 molecules, inhibition results are on record in ChEMBL document CHEMBL4808148, “HDAC6 screening dataset using tau-based substrate in an enzymatic assay yields selective inhibitors and activators” (2021).

SMILES strings stand for the structures. The campaign covered roughly 5,600 compounds. About 390 (7%) showed an effect of 50% or more. The full list was thinned out, with strong results kept by preference.

The test addresses T1, Protein deacetylase HDAC6 (Homo sapiens) (UniProt Q9UBN7).
T1 sequence (whole entry): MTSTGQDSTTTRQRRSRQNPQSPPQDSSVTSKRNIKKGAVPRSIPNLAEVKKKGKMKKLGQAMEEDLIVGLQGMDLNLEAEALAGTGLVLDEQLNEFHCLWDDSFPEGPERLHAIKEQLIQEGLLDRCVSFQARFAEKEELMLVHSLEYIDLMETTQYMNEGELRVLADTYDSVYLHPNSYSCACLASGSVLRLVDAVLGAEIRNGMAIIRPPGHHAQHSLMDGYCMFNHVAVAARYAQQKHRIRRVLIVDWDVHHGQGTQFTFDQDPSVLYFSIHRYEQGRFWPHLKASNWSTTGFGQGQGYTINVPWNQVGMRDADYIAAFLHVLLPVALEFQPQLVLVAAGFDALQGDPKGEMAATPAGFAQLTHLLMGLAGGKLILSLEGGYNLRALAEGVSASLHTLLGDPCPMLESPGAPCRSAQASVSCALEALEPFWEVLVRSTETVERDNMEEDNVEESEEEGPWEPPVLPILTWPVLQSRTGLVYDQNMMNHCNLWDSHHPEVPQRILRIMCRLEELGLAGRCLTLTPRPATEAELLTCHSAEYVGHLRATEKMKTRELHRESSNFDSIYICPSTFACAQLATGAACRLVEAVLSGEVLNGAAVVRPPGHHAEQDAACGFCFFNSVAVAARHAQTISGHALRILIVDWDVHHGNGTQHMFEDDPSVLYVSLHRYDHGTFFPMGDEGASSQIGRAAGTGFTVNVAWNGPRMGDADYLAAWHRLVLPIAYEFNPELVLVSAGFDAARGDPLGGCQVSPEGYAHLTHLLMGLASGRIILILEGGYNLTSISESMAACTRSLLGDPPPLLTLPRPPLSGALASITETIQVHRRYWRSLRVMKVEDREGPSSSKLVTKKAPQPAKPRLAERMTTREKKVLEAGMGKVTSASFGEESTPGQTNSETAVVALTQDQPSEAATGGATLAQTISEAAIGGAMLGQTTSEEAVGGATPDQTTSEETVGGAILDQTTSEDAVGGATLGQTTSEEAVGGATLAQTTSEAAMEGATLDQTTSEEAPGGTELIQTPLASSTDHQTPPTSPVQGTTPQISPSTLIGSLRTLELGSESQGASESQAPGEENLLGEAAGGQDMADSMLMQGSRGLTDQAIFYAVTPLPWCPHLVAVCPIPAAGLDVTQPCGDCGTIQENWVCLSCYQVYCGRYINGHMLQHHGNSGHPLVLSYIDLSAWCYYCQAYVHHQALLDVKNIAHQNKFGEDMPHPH
The note with it: at 10 µM.
Regarding `CC(C1=C(CCN(C)C)Cc2ccccc21)c1ccccn1` (stereo unspecified), the inhibition turned out to be -6.73%.
For the molecule `Nc1nc(NC2CC2)c2ncn([C@H]3C=C[C@@H](CO)C3)c2n1`, the inhibition worked out at -5.79%.
Under `CO/N=C(\C(=O)N[C@@H]1C(=O)N2C(C(=O)O)=C(CSc3nc(C)c(CC(=O)O)s3)CS[C@H]12)c1csc(N)n1` stands 2.2%.
For `O=C(O)c1ccccc1Nc1cccc(C(F)(F)F)c1` the value was 30.6%; for `CC(C)(C)c1[nH]cnc1/C=c1\[nH]c(=O)/c(=C/c2ccccc2)[nH]c1=O`, 77.4%.
For `O=C(O)Cc1ccc(OCc2ccccc2)c(Cl)c1` the value was -0.75%; for `CCc1oc2ccccc2c1C(=O)c1ccc(OCC(=O)O)cc1`, -6.7%.
`Cc1cc(SCc2sc(-c3ccc(C(F)(F)F)c(F)c3)nc2C)ccc1OCC(=O)O`: the inhibition is 66.5%.
For `COc1ccc(-n2nc3c4c([nH]cc-3c2=O)CCCCC4)cc1` the value was 40.9%; for `Cc1ccc([N+](=O)[O-])cc1O`, 25.1%.
As to `COc1nc2ccc(Br)cc2cc1[C@@H](c1ccccc1)[C@@](O)(CCN(C)C)c1cccc2ccccc12`, the inhibition was determined as 73.7%.
For `N#CC[C@@H](C1CCCC1)n1cc(-c2ncnc3[nH]ccc23)cn1` the value was -2.44%; for `C[C@]12C=CC(=O)N[C@@H]1CC[C@@H]1[C@@H]2CC[C@]2(C)[C@@H](C(=O)Nc3cc(C(F)(F)F)ccc3C(F)(F)F)CC[C@@H]12`, 34.1%; for `COc1ccc(-c2cnc3c(-c4cccc5ncccc45)cnn3c2)cc1`, -9.41%.
In the case of `C[C@@H]([C@H](O)c1ccccc1)N(C)C`, the inhibition was -0.94%.
For `CSc1ccccc1OCC(O)CNC(C)C` (stereo unspecified) the value was 8.76%.
Consider `COc1ccc(C2CNC(=O)NC2)cc1O[C@H]1C[C@@H]2CC[C@H]1C2`, for which the inhibition is 6.99%.
Under `O=C1N[C@@H]2[C@@H](O)[C@@H](O)[C@H](O)[C@@H](CO)N2C1=O` stands -6.81%.
Under `CCN(CC)C(=O)C1(c2ccccc2)CC1CN` (stereo unspecified) stands -2.35%; under `O=C(O)CCCCCCCCCCCCCCc1ccc(I)cc1`, 21.6%; under `O=C(NCc1ccccc1)c1csc(Nc2ccncn2)n1`, 44.2%.
For `CCCCCCCCCCCCCCCCCC[S+](CCC)c1ccccc1C(=O)OCC` (stereo unspecified) the value was 21%.
For the molecule `Cc1c(C(=O)Nc2ccc(N3CCC(N4CCOCC4)CC3)c(C#N)c2)cnn1-c1ccc(Cl)cc1`, the inhibition was 9.57%.
Consider `CCOC(=O)C1=C(N)Oc2ccc(Br)cc2C1C(C#N)C(=O)OCC` (stereo unspecified), for which the inhibition came to 27.8%.
Under `O=C1N[C@H](C(=O)O)CS1` stands 9.69%; under `Cc1ccc(NC(=O)CCCCCC(=O)Nc2ccccc2N)cc1`, -2.93%.
Take `N=C1CCCN1Cc1[nH]c(=O)[nH]c(=O)c1Cl`: the inhibition is 55.5%.
For `OC[C@H]1O[C@H](O)C[C@@H](O)[C@@H]1O` the value was -3.53%; for `O=[N+]([O-])c1ccc(Cl)c([N+](=O)[O-])c1`, 15.2%.
For `C[C@]12CC[C@@H]3c4ccc(O)cc4CC[C@H]3[C@@H]1[C@@H](O)[C@@H](O)[C@@H]2O` the value was 5.04%; for `COc1ccc(S(=O)(=O)N2CCCN(S(=O)(=O)c3ccc(OC)c(OC)c3)CC2)cc1OC`, 5.48%.
Under `C[C@@H](O[C@H]1OCCN(Cc2nn[nH]c2CN(C)C)[C@H]1c1ccc(F)cc1)c1cc(C(F)(F)F)cc(C(F)(F)F)c1` stands 12.9%; under `FCc1ccc(OCCOc2ccc(Cl)cc2Cl)c(Cl)n1`, 61.7%.
For the molecule `CO[C@@H]1[C@H](O)[C@@H](CO)O[C@H]1n1cnc2c(NC3CCCCC3)ncnc21`, the inhibition was determined as 13.2%.
Under `CC(C)[C@@H](C)/C=C/[C@@H](C)[C@H]1CC[C@H]2C3=CC=C4C[C@@H](O)CC[C@]4(C)[C@H]3CC[C@]12C` stands 26.6%.
For `CCCCN(CCCC)C(=O)CN1C[C@H](c2ccc3c(c2)OCO3)[C@@H](C(=O)O)[C@@H]1c1ccc(OC)cc1` the value was 34.1%; for `Brc1c(Br)c(Br)c2[nH]nnc2c1Br`, 55.5%.
On to `Nc1nonc1/C(=N/O)Nc1ccc(F)c(Cl)c1`, for which the inhibition was found to be 6.27%.
Under `CCC(=O)c1ccc(OCC(O)CN2CCN(c3ccccc3)CC2)cc1` (stereo unspecified) stands 19.9%; under `C=CCN1CC[C@]23c4c5ccc(O)c4O[C@H]2[C@@H](OCCOCCOCCOCCOCCOCCOCCOC)CC[C@@]3(O)[C@H]1C5`, 3.73%.
For `Oc1cccc(Nc2ccc(Nc3cccc(O)c3)nn2)c1` the value was 79.8%; for `CCN(CC)CCCCC(NC(=O)c1ccc([N+](=O)[O-])cc1)c1ccccc1` (stereo unspecified), -1.83%.
For `c1ccc(CNc2ncnc3[nH]cnc23)cc1` the value was 3.46%.
Take `COc1ccc(NS(=O)(=O)c2ccc(/N=N/c3ccc(O)c(C(=O)O)c3)cc2)nn1`: the inhibition worked out at 35.8%.
For `Nc1nc(Nc2ccc3c(c2)CC[C@@H](N2CCCC2)CC3)nn1-c1cc2c(nn1)-c1ccccc1CCC2` the value was 2.38%; for `C[C@@H](N[C@H]1CCCC[C@@H]1NC(=O)c1ccc(Cl)cc1)c1cccc2ccccc12`, 18.9%.

One may read the inhibition as the relative decrease from the control value, in per cent.
